Assay [1] in a line: agonists of human NTR1, primary screen, imaging, U2OS cells, beta-arrestin-GFP, high content (AID 493036).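 As to activation: 0% = DMSO without peptide and 100% = 100 nM NTR1 peptide.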 To be noted: NTR1-U2OS beta-arrestin-GFP spot imaging, agonist mode; measured here: cell count, cytotoxicity flag; at 20 µM.
Assay [2] deals with Neurotensin receptor type 1 (Homo sapiens) (UniProt P30989). The assay is described as above. To be noted: NTR1-U2OS beta-arrestin-GFP spot imaging, agonist mode; at 20 µM; stronger effect = higher value.
Sequence of Neurotensin receptor type 1 (Homo sapiens) (P30989 whole entry, looked up): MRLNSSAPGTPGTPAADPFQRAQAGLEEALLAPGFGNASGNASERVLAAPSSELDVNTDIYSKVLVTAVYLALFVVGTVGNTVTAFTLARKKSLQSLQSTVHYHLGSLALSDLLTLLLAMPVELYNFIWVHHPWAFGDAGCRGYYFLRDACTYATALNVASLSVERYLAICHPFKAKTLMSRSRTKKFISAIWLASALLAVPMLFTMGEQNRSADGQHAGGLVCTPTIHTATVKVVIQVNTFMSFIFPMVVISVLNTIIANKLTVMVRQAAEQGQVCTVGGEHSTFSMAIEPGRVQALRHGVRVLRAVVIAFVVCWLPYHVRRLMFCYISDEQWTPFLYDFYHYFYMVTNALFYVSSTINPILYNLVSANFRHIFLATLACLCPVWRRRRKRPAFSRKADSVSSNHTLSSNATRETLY

Molecules are shown by their SMILES. The whole screen tested about 330,000 compounds, of which about 560 (0.17%) were called active.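 The calls were made as follows: active = activation at or above 40% of the spot to cytoplasm intensity ratio, with at least 20 cells analyzed; inconclusive = wells under 20 cells, flagged as cytotoxic or low count; inactive = the rest.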 This excerpt belongs to a sample that is enriched for actives.

On to `O=C(NCc1ccco1)c1cnn2c(C(F)(F)F)cc(-c3ccco3)nc12`, for which the cell count in assay [1] was 40 cells. Moreover, in assay [2], the activation is 8.2% (inactive).
The compound `CCOC(=O)/C(=C\c1ccc([N+](=O)[O-])cc1)C(=O)c1cc(C(C)=O)c(Nc2ccccc2)s1` had a cell count in assay [1] of 50 cells. Besides, in assay [2], the activation is 49.8% (active).
The like results for `CCOc1ccccc1NC(=O)Cn1nnc(C(=O)NCc2cccs2)c1N` were, in that order, 61 cells and 1.8% (inactive).
The like results for `CC(Oc1ccccc1)C(=O)Nc1oc(-c2ccco2)c(-c2ccco2)c1C#N` (configuration not stated) were, in that order, 69 cells and -1.6% (inactive).
The compound `CCCS(=O)(=O)N1CCC(C(=O)NCCc2ccc(OC)c(OC)c2)CC1` came in with a cell count in assay [1] of 46 cells. Moreover, the activation in assay [2] is -0.4% (inactive).
The like results for `Cc1cc(Cl)ccc1OCc1nc(-c2ccncc2)no1` were, in that order, 20 cells and 1.2% (inactive).
The like results for `O=C(CCc1ccc(S(=O)(=O)N2CCOCC2)cc1)Nc1ccc2ccccc2c1` were, in that order, 90 cells and 1.8% (inactive).
The like results for `Cc1nc2ccc(C(=O)N/N=C/c3ccc(O)cc3)cc2[nH]1` were, in that order, 50 cells and -0.6% (inactive).
In assay [1], `CC1(C(=O)N/N=C/c2cc3c(cc2Br)OCO3)CC1(Br)Br` (configuration not stated) gave a cell count of 71 cells. The activation in assay [2] was 5.3% (inactive).
`CCOC(=O)/C(C#N)=C/c1ccc(OCC(=O)Nc2ccccc2)c(OC)c1` yielded a cell count in assay [1] of 80 cells. Also, the activation in assay [2] was -4.5% (inactive).
In turn, `CC1=CC=CN2C1=NC(=O)CC2(C)C(=O)N(CC(=O)NC1CCCC1)c1ccccc1C` (configuration not stated) registered a cell count in assay [1] of 39 cells. In addition, the activation in assay [2] is 1% (inactive).
The compound `CC(C)(C)OC(=O)CNC(=O)c1[nH]cnc1C(=O)N[C@@H](Cc1ccccc1)C(=O)OCc1ccccc1` displayed a cell count in assay [1] of 87 cells. The activation in assay [2] was 15.2% (inactive).
In turn, `CCOC(=O)c1cccc(NS(=O)(=O)c2c(C(=O)N3CCCCCC3)c(C)n(C)c2C)c1` registered a cell count in assay [1] of 47 cells. Moreover, in assay [2], the activation was 1.2% (inactive).
On to `CCOC(=O)c1cnc(SCC(=O)Nc2ccccc2C(=O)OC)nc1N`, for which the cell count in assay [1] stood at 88 cells. Besides, the activation in assay [2] is -1.8% (inactive).
`CC(C)C(=O)Nc1ccc2c3c(cccc13)CC2` showed a cell count in assay [1] of 56 cells. For the same compound, in assay [2], the activation was 0.6% (inactive).
Consider `Cc1cccc(-c2nc(Nc3ccc(O)cc3)c3ccccc3n2)c1`, for which the cell count in assay [1] was 84 cells. In addition, the activation in assay [2] is 60.9% (active).
In turn, `O=C(C(c1ccccc1)c1ccccc1)N1CCN(CC(O)COc2ccccc2)CC1` (configuration not stated) yielded a cell count in assay [1] of 88 cells. In assay [2], the activation is 0.6% (inactive).
Regarding `Cc1cc2c(cc1C)N(C(=O)CN1C(=O)c3ccccc3C1=O)C(C)(C)c1ssc(=S)c1-2`, in assay [1], the cell count amounted to 52 cells. Besides, the activation in assay [2] is 23.8% (inactive).
In assay [1], `CC(=O)N[C@H]1[C@H]([C@H](O)[C@H](O)CO)OC(C(=O)O)=C[C@@H]1O` returned a cell count of 69 cells. The activation in assay [2] was 1.8% (inactive).
The like results for `CC1(C)Cc2ccccc2-c2[nH]c(=S)[nH]c(=O)c21` were, in that order, 53 cells and 0.3% (inactive).
The like results for `CCn1cc(/C=C(\NC(=O)c2ccc(C)cc2)C(=O)NCCN2CCOCC2)c2ccccc21` were, in that order, 75 cells and 1.6% (inactive).
The like results for `O=c1oc2ccccc2cc1-c1cn(-c2ccccc2)c(=S)[nH]1` were, in that order, 47 cells and 6.1% (inactive).
In the case of `CC(C)(C)C(=O)Nc1ccc(C(=O)N/N=C/c2ccccc2OC(=O)c2ccc(Cl)cc2Cl)cc1`, the cell count in assay [1] worked out at 48 cells. The activation in assay [2] is 0.7% (inactive).
In assay [1], `Cc1nn(C)c(Oc2ccccc2)c1CCNS(=O)(=O)c1ccc(F)cc1` came in with a cell count of 76 cells. In addition, the activation in assay [2] is -0.4% (inactive).
In assay [1], `Cc1ccc(S(=O)(=O)N2CCOCC2)cc1NC(=O)COC(=O)c1cnccn1` registered a cell count of 51 cells. For the same compound, in assay [2], the activation is -0.4% (inactive).
In assay [1], `Cc1nnc(-c2ccc(Oc3ccc(C)c(C)c3)c([N+](=O)[O-])c2)o1` registered a cell count of 52 cells. Moreover, in assay [2], the activation was -0.2% (inactive).
The like results for `CCCCN1C(=O)c2ccc(C(=O)Nc3ccc(S(=O)(=O)N(C)C)cc3)cc2C1=O` were, in that order, 77 cells and 3.1% (inactive).
With `COc1ccc(C)cc1S(=O)(=O)Nc1cc2c3c(c1)CCC(=O)N3CCC2`, in assay [1], the cell count was determined as 52 cells. In addition, the activation in assay [2] is -1.6% (inactive).
The like results for `CC(C)c1ccc(OCC(O)Cn2cnc3ccccc32)cc1` (configuration not stated) were, in that order, 46 cells and 0.1% (inactive).
Consider `Clc1cccc(Cl)c1Cn1nnc(-c2cccs2)n1`, for which the cell count in assay [1] turned out to be 79 cells. In addition, the activation in assay [2] is 4.8% (inactive).
For `CSc1ccc(C#N)cc1NC(=O)c1ccc(Cl)cc1`, the cell count in assay [1] is 46 cells. In assay [2], the activation was 0.4% (inactive).
The like results for `Cc1c(NC(=O)CCC2CCCCC2)cc(C(=O)N2CCOCC2)cc1[N+](=O)[O-]` were, in that order, 61 cells and 1.4% (inactive).
In assay [1], `CCO[C@H]1OC(C(=O)NCc2ccccc2)=C[C@@H](c2coc3ccccc3c2=O)[C@@H]1CCCO` came in with a cell count of 79 cells. Besides, the activation in assay [2] was 0.3% (inactive).
In the case of `Cc1nnc(SCC(=O)N2c3ccccc3C(C)(c3ccc(Cl)cc3)CC2(C)C)s1` (configuration not stated), the cell count in assay [1] is 47 cells. In addition, the activation in assay [2] is 8.5% (inactive).
The like results for `O=C(Nc1nnc(S(=O)(=O)N2CCCCCC2)s1)c1cccc(Br)c1` were, in that order, 53 cells and 5% (inactive).
For `COc1cccc(/C=N/Nc2cc(C)nc(-c3ccccc3O)n2)c1O`, the cell count in assay [1] turned out to be 51 cells. For the same compound, in assay [2], the activation is 46.3% (active).
The like results for `CCS(=O)(=O)n1nc(-c2ccccc2)nc1SCc1ccccc1` were, in that order, 92 cells and 6.4% (inactive).
The like results for `CC1=CCC2C(=O)N(c3cccc(C(=O)NC(C)c4ccccc4)c3)C(=O)C2C1` (configuration not stated) were, in that order, 86 cells and -1.2% (inactive).
The like results for `COC(=O)C1=C(NC(=O)C(C)(C)C)CCS1` were, in that order, 55 cells and -0.2% (inactive).
`COCC(C)n1c(C)cc(C(=O)CSc2cc(C)c3ccccc3n2)c1C` (configuration not stated) yielded a cell count in assay [1] of 54 cells. For the same compound, in assay [2], the activation is 5% (inactive).
The like results for `O=C(O)c1cccc(N=NN2CCCCCC2)c1` were, in that order, 47 cells and 0.2% (inactive).

For the origin of these results see PubChem BioAssay AID493036 (Sanford-Burnham Center for Chemical Genomics, 2011).
